NPR2 activator: GC-B (human) receptor activation. HEK293-GC-B cells, CNP EC30, cGMP TR-FRET; 0% at EC30 CNP, 100% saturating CNP. activation, % at 10 µM. AID 1920062. 370,000 tested, 0.11% active;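 active = activation at 10 µM reaching about 35% in either raw or pattern-adjusted values, limit read from the data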
PLCb3 inh: inhibitors of human phospholipase C beta3 | Q01970 | Purified PLC-beta3, fluorogenic substrate, fluorescence | 370,000 tested, 0.18% active | inhibition, % at 12.2 µM; in the data active = inhibition above about 11%;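 also: 0% = median of compound wells on plate and 100% = full blocker control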
Target sequence (Q01970 whole entry, looked up): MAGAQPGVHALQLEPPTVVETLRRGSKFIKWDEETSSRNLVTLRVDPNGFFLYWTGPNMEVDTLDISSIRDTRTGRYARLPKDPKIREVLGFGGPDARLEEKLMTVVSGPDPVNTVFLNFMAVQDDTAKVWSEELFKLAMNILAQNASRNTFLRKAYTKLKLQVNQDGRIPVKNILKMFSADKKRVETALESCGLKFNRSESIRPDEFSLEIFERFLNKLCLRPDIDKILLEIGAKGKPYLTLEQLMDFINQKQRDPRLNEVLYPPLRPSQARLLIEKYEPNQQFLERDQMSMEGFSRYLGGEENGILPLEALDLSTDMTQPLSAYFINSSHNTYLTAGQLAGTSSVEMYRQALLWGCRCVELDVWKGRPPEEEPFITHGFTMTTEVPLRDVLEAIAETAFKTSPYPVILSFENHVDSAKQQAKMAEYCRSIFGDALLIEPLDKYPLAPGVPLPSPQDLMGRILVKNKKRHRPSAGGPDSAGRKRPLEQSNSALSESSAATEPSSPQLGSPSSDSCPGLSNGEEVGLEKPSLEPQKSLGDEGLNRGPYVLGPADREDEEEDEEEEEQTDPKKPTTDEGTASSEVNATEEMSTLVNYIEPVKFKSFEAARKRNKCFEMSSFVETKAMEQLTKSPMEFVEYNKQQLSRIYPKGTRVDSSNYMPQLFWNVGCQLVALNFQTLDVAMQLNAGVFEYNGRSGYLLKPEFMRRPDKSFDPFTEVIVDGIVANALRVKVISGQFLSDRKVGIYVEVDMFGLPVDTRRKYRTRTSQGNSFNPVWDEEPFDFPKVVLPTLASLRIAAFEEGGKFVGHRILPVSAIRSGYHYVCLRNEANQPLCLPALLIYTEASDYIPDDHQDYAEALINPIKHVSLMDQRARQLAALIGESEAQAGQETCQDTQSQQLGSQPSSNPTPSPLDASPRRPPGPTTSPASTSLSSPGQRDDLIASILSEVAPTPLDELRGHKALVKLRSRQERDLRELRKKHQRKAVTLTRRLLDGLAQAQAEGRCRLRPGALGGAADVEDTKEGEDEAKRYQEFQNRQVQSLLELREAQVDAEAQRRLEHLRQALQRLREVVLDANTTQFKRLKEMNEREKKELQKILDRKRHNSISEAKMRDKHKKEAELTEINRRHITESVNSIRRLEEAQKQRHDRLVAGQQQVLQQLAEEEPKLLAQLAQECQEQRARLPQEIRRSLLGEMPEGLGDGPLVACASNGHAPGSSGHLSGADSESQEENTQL
PLC-gamma1 inh: inhibitors of human phospholipase C gamma1; P19174; purified PLC-gamma1, fluorogenic substrate, fluorescence; AID 720700; 370,000 tested, 0.84% active; inhibition, % at 12.2 µM; in the data active = inhibition above about 9.5%
GC-A act: GC-A (human) enzyme activation; P16066; HEK293 GC-A cells, cGMP TR-FRET, EC30 ANP; 0% at EC30 ANP, 100% saturating ANP; activation, % at 10 µM; 370,000 tested, 0.14% active; in the data active = activation above about 40%
Rce1 inhib: blocks yeast Ras-converting enzyme; yeast membranes, quenched prenylated peptide cleavage fluorescence; calls only; Q03530; 290,000 tested, 0.27% active; AID 2563;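 active = fall in fluorescence gain of 50% or more versus controls, with final raw signal at or below 3038400; inconclusive = same 50% fall but final raw signal above 3038400; inactive = fall in fluorescence gain under 50%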;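 also: plate controls were neutral control wells for no effect and wells lacking membranes for full effect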
PfM18AAP inh: PfM18AAP enzyme inhibition; recombinant PfM18AAP, H-Glu-NHMec fluorogenic cleavage; inhibition, % at 7.35 µM; 290,000 tested, 1.2% active; AID 1822;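 active = inhibition above the campaign mean inhibition over all tested compounds plus 3 SD, cut at about 28% in these data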;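 also: 0% = plate median of test compound wells and 100% = 2 mM ZnCl2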
An asterisk follows results filed as active; i = inactive; ? = inconclusive; . = no result shown; + = active, no number. Hits are enriched below; roughly 2.2% of the tested compounds scored in any of these assays.

SMILES | NPR2 activator | PLCb3 inh | PLC-gamma1 inh | GC-A act | Rce1 inhib | PfM18AAP inh
COc1cccc(/C=N/Nc2cc(Cl)nc(C)n2)c1O | 1 | -6 | -6 | 0 | i | 29*
Nc1c(N)c2ccccc2oc1=O | 3 | -22 | -16 | -7 | i | 2
Cc1ccc(Nc2nnc(SCC(=O)Nc3cccnc3Cl)s2)cc1C | 3 | -2 | -5 | -1 | i | 29*
Fc1cccc(-c2cc3nc(-c4ccccc4)cc(N4CCC5(CC4)OCCO5)n3n2)c1 | -1 | -312 | -341 | -1 | + | 5
CCc1cc(=O)oc2c(C)c(OC(C)C(=O)NC3CC(C)(C)NC(C)(C)C3)ccc12 (stereo not given) | 1 | -13 | -8 | -5 | + | -18
CCOCc1nnc(NC(=O)CSc2ccccc2)s1 | -2 | -2 | -1 | 3 | i | 1
O=C(CN1CCN(Cc2ccccc2)CC1)N/N=C\c1c2ccccc2cc2ccccc12 | -12 | -25 | -20 | -15 | . | .
CCOC(=O)C(C(C)=O)c1nc(C)nc2c1nnn2Cc1ccccc1Cl (stereo not given) | -1 | 2 | 13* | 1 | i | 3
COc1ccccc1C(=O)N1CCN(C(=O)[C@@H](Cc2ccccc2)NC(=O)[C@H]2O[C@@H](n3cnc(C(N)=O)n3)[C@H](O)[C@@H]2O)CC1 | 8 | 1 | -1 | -3 | . | .
CCn1cc(C(=O)N[C@H](C)c2ccccc2)c(=O)c2cc(F)c(N3CCN(C)CC3)cc21 | -1 | -18 | -15 | 2 | + | 3
NC(=O)C1(Nc2ccc(-c3ccc(Cl)cc3)cc2)CCCC1 | -9 | -7 | 5 | 58* | . | .
COc1cc(C2CC(=O)N3CN(c4ccccc4C)CSC3=C2C#N)cc(OC)c1OC (stereo not given) | 4 | -6 | -3 | 0 | i | 33*
Cc1nnc(N/N=C/c2c[nH]c3ccccc23)[nH]c1=O | -2 | -1 | -4 | -8 | . | 29*
CCn1c2ccccc2c2cc(C=NNC(=O)c3ccoc3C)ccc21 | -7 | -182 | -137 | -5 | . | .
N#C/C(=C\c1cccc(Br)c1)C(=O)N1CCCCC1 | -2 | -1 | -1 | 3 | i | 30*
Cc1ccc(NC(=O)c2sc3nc(N4CCOCC4)c4c(c3c2N)CCCC4)cc1 | 20 | -138 | -91 | 22 | . | .
CC1(C)C=C2C(N(Cc3ccc4c(c3)OCO4)C(=N)N2C(=O)OCc2ccccc2)n2c(=O)n(-c3ccccc3)c(=O)n21 (stereo not given) | -2 | -15 | -12 | 1 | . | .
COCc1cc(N2CCNC[C@@H]2C)ccc1N1C[C@@H](C)O[C@@H](C)C1 | -1 | 1 | -1 | 1 | . | .
Cc1c(Cl)ccc2sc(NC(=O)C3CC3)nc12 | -7 | 1 | 2 | 55* | i | 2
FC(F)(F)c1ccnc(NCc2ccc(Cl)cc2)n1 | -2 | -5 | 3 | 1 | i | -6
S=C(Nc1ccccc1)OCCN1CCCC12CCC(c1ccccc1)CC2 (stereo not given) | -3 | -1 | 1 | -2 | . | .
CCC(C)Nc1nc2c(c(=O)n(C)c(=O)n2C)n1Cc1ccc(Cl)cc1 (stereo not given) | 48* | 5 | 2 | 42* | i | .
COc1ccc(CNC(=O)CCNS(=O)(=O)c2ccc3[nH]c(=O)oc3c2)cc1 | 5 | 0 | 1 | 4 | . | .
CC(Cl)C(=O)NNc1cccc(Cl)n1 (stereo not given) | -2 | 9 | 1 | 6 | i | 12
CCC(=O)Nc1ccc2c(c1)C(=O)N(C)[C@@H]1CC[C@@H](CC(=O)NCCN3CCCCC3)O[C@H]1CO2 | 9 | -3 | 8 | 2 | . | .
Nc1ccc2nc(-c3ccccc3)[nH]c2c1 | 0 | i | i | -10 | + | 18
Cc1nc2ccc(S(=O)(=O)NCC(=O)N(C)Cc3ccc(F)cc3)cc2s1 | 11 | -1 | -1 | 3 | . | .
O=C(Nc1nnc(-c2ccccc2Cl)o1)c1cccnc1 | -2 | 1 | -1 | -1 | i | 30*
O=C(NCc1ccc(F)c(F)c1)C1CCC(CNS(=O)(=O)c2cccc3cccnc23)CC1 (stereo not given) | 8 | -3 | 1 | -1 | . | .
CCN(CC)C(=O)[C@H]1C[C@H](CC(=O)NCCN2CCOCC2)C(=O)N2CCc3c([nH]c4ccc(Cl)cc34)[C@]12C | 0 | 0 | 1 | 2 | . | .

Screening data (PubChem)
